This note sets out measurements from PubChem BioAssay AID651957 (The Scripps Research Institute Molecular Screening Center, 2012).

SMILES strings stand for the structures. Among all 370,000 compounds or so, about 620 (0.17%) were called active. The sample holds actives, similar compounds and a random draw of the others, so the mix is not that of the screen.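 The calls were made as follows: active = inhibition above the mean inhibition of all tested compounds plus 3 SD, set per campaign (cut at about 52% in these data); inactive = the rest.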

For this test, the target named is Nuclear receptor coactivator 2 (Homo sapiens) (UniProt Q15596). Briefly: inhibition of GAL4-SRC2 driven luciferase reporter, primary screen, SRC2 inhibitor project, cell-based, luminescence (AID 651957).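 Also: 0% = DMSO treated cells and 100% = cells given Gossypol at 36 µM.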 To be noted: HEK293 GAL4-SRC2 luciferase reporter, at 9 µM, hits give high values.
Sequence of Nuclear receptor coactivator 2 (Homo sapiens) (Q15596 whole entry, looked up, the tested form may be a part): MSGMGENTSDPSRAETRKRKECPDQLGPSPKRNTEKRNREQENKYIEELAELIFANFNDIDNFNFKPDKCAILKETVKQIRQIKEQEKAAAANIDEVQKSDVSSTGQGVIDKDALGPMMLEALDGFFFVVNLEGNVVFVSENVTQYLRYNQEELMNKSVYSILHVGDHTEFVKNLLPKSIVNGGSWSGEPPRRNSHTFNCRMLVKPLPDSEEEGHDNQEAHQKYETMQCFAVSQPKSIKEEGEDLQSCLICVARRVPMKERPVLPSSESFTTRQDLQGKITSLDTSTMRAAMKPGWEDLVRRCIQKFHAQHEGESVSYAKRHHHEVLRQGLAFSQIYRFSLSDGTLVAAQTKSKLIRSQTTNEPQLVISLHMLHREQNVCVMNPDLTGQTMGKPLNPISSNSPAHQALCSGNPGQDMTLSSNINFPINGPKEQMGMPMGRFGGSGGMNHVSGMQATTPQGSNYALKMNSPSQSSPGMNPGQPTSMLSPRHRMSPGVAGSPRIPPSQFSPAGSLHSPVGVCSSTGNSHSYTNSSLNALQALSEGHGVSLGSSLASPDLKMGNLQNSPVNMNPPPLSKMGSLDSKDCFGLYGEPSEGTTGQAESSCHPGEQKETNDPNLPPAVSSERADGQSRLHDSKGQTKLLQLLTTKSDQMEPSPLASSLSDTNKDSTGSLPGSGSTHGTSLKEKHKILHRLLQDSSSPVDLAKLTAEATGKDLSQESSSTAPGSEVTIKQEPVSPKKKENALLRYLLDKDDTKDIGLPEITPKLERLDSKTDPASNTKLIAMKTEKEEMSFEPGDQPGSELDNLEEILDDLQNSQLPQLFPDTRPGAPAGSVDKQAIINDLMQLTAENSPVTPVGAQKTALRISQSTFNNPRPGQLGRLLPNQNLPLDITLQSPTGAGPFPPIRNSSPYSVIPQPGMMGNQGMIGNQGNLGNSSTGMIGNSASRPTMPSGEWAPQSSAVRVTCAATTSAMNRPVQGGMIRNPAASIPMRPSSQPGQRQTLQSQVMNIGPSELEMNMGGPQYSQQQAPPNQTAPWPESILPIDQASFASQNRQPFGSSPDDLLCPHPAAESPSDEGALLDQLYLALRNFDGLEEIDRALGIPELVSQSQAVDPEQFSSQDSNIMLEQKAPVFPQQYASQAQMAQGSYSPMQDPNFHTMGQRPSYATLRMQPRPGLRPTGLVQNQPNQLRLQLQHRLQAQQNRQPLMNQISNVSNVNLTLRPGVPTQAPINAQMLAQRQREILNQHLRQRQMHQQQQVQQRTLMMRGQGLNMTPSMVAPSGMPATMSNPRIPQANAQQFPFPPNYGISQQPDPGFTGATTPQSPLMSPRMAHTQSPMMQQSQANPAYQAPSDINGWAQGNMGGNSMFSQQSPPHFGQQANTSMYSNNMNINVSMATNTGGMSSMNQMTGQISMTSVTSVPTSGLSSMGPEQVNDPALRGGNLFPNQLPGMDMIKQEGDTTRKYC
On to `O=C(CSc1nnc(-c2ccccc2)n1Cc1ccco1)Nc1ccccc1-c1ccccc1`, for which the inhibition was -16.5% (inactive).
In the case of `Cc1cccc(C(=O)Nc2c(-c3ccc(F)cc3)nc3ncccn23)c1` it was 16.3% (inactive).
Then `CC1(C)CC(=O)c2sc(N)nc2C1`, with 3.79% (inactive); and `Cc1noc(C)c1S(=O)(=O)N(C)C[C@H]1OCCCC[C@@H](C)Oc2ccc(NC(=O)CCCN(C)C)cc2C(=O)N([C@H](C)CO)C[C@@H]1C`, with -6.35% (inactive).
Then `O=C(NCc1ccccc1)[C@H]1CCCN1C(=O)[C@H]1CCCN1C(=O)N1CCOCC1`, with 3.99% (inactive); and `COc1ccc(NC(=O)CN2C(=O)CSC2=O)cc1`, with -15.1% (inactive); and `COc1ccc(CCOC2OC(CO)C(OC(=O)/C=C/c3ccc(O)c(OC)c3)C(O[C@H]3O[C@@H](C)[C@H](O)[C@@H](O)[C@H]3O)C2O)cc1O` (stereo not given in full), with -2.46% (inactive).
`CCCCn1c(N)c(N(CC)C(=O)c2ccc(N(C)S(=O)(=O)c3ccc(C)cc3)cc2)c(=O)[nH]c1=O`: the inhibition is -16.6% (inactive).
In the case of `Cc1ccc(-c2cn3cc(C)ccc3n2)cc1` it was 72.6% (active); in that of `O=C1N=C2SCCN2/C1=C\c1c(Cl)cccc1Cl`, 4.12% (inactive).
Then `COC(=O)[C@@H]1C[C@@]2(O)[C@@H](O)[C@@H](O)[C@@H](O)C[C@H]2N1Cc1ccc(C)s1`, with -14.3% (inactive).
Then `O=C1NC(c2ccccc2)CCC1(Cl)Cl` (stereo not given), with -13.7% (inactive); and `CC(=O)Nc1ccc(S(=O)(=O)N2CCCC2C(=O)O)cc1` (stereo not given), with 10.5% (inactive); and `CCCc1nc(SCC(=O)N2CCCC2)c2c(=O)n(C)c(=O)n(C)c2n1`, with 2.56% (inactive).
Regarding `COc1cc(F)ccc1-c1cc(C(=O)NCC2CCCCC2)[nH]n1`, the inhibition is -20% (inactive).
In the case of `Cc1ccc(C2=CCN(C)C(=O)N2c2ccc(Cl)cc2)cc1` it was 30.5% (inactive); in that of `COC(=O)C1=C(C)N(Cc2cccc(C(F)(F)F)c2)C(=NCc2ccccc2)NC1c1ccc(Cl)cc1` (stereo not given), -0.5% (inactive); in that of `O=C(NC1Cc2ccccc2C1)c1cc(COc2cccc(C(F)(F)F)c2)on1`, 11.1% (inactive).
In the case of `Cc1ccsc1C(=O)OCC(=O)c1cc(C)n(CC2CCCO2)c1C` (stereo not given) it was 73.2% (active).
For `COc1ccc(NC(=O)CCCN2C(=O)C(c3ccccc3)Oc3cccnc32)cc1` (stereo not given), the inhibition is 2.65% (inactive).
In the case of `Cc1ccccc1CN1CCCCC(NC(=O)c2cccc(C#N)c2)C1=O` (stereo not given) it was -18.3% (inactive); in that of `Cc1ccc(C(=O)N(Cc2ccccn2)CC2CCCO2)cc1` (stereo not given), -16.2% (inactive); in that of `CC(=O)Nc1ccc(NC(=O)C(C)n2c3ccccc3c3nc(=O)cc(C)n32)cc1` (stereo not given), -6.71% (inactive).
In the case of `Cc1ccc2oc(=O)c3cnn(CC(=O)N(Cc4ccco4)C4CCCCC4)c3c2c1` it was -25.6% (inactive); in that of `Cc1ccccc1NC(=O)Cn1nnc(-c2ccccc2F)n1`, 11.4% (inactive); in that of `COc1ccc(S(=O)(=O)Nc2ccc(F)cc2)c(C)c1C`, -27.1% (inactive).
Regarding `Cc1nnc(NC(=O)CSc2nccn2-c2cccc(C)c2C)s1`, the inhibition is -5.88% (inactive).
For `COC(=O)c1cc(S(=O)(=O)N2CCN(c3ccccc3C)CC2)cn1C`, the inhibition was 20.3% (inactive).
Take `CC(C)(C)c1ccc(CSc2nnc(-c3cccs3)o2)cc1`: the inhibition was -21.4% (inactive).
In the case of `O=C(NCc1ccc2c(c1)OCO2)c1cc2c(s1)CS(=O)(=O)C2`, the inhibition is 13.1% (inactive).
Then `CC(C)CC1NC(=O)c2cc(Cl)ccc2-n2c1nc1ccccc1c2=O` (stereo not given), with 5.29% (inactive); and `CC(C)(C)C(c1nc2ccccc2[nH]1)n1c(Cc2csc3ccccc23)nc2ccccc21` (stereo not given), with -15% (inactive); and `CCC(C)(C)c1ccc(Oc2ccc(NC(=O)COC(=O)C3=COCCO3)cc2)cc1`, with 56.6% (active).
In the case of `O=S1(=O)c2c(cccc2N2CC[C@H](O)C2)O[C@@H]2CCN1C2` it was -22.3% (inactive); in that of `CN1CCCCC(NC(=O)C(C)(C)C)C1=O` (stereo not given), -8.4% (inactive); in that of `COCCn1c(C)cc(C(=O)COC(=O)CNC(=O)c2ccco2)c1C`, -9.66% (inactive).
In the case of `CCNc1nc(NC(C)C)nc(OCCOC(=O)c2ccccc2)n1` it was -5.88% (inactive); in that of `N=c1n(CCc2ccccc2)c2ccccc2n1Cc1ccccc1F`, 2.8% (inactive); in that of `CC(C)(C)OC(=O)NCc1cc(F)ccc1/C=C/S(=O)(=O)NCCc1ccccc1`, 4.87% (inactive).
On to `CCCCOCCCNC(=O)C[C@H]1C[C@@]2(C(=O)OC)C(=C[C@H](C(C)(C)C)O[C@@H]2C)N(CCc2ccc(OC)c(OC)c2)C1=O`, for which the inhibition is 1.08% (inactive).
In the case of `Cc1ccc(CS(=O)(=O)c2ncc(Cl)c(C(=O)Nc3nnc(C)s3)n2)cc1` it was 64% (active); in that of `CCCC(CCC(=O)OC)(C(=O)OCC)c1csc(N)n1` (stereo not given), 11% (inactive).
Take `COc1cc(/C=C/C(=O)OCC(=O)Nc2cccc(Oc3ccccc3)c2)ccc1O`: the inhibition is 11.1% (inactive).
With `O=C(NCc1nnc(SCC(=O)N2CCCCCC2)o1)c1ccc(F)cc1`, the inhibition was -14.4% (inactive).
Then `CN1CCNC(=O)C1CC(=O)NCCC1=CCCCC1` (stereo not given), with 20.1% (inactive); and `CCOC(=O)CNc1nc(Cl)nc(Nc2ccc(OC)cc2OC)n1`, with -23.9% (inactive).
In the case of `COc1cccc(CN2CCN(Cc3ccc4cccc(F)c4n3)CC2CCO)c1` (stereo not given) it was -4.49% (inactive).
Then `CCOC(=O)C1=C(C)NC2=C(C(=O)CC(C)(C)C2)C1c1ccc2c(c1)OCO2` (stereo not given), with 11.6% (inactive); and `COc1cccc(CC(=O)N2CCN(C(=O)C(=O)c3cccc(C(F)(F)F)c3)CC2)c1`, with 7.57% (inactive).
With `Cc1ccc2nc(-c3ccc(Br)cc3)cn2c1`, the inhibition is 60.3% (active).
Then `COC(=O)[C@]12C[C@H](CC(=O)NCc3cccc(C(F)(F)F)c3)C(=O)N(Cc3ccc4c(c3)OCO4)C1=C[C@H](COCc1ccccc1)O[C@@H]2C`, with 4.24% (inactive); and `Cc1c(C(C)c2ccccc2O)[nH]c2ccccc12` (stereo not given), with -18.6% (inactive).
In the case of `Cc1ccc(NC(=O)CCOc2ccccc2)cc1S(=O)(=O)Nc1ccccc1Cl` it was 9.26% (inactive); in that of `CCCC[C@H]1C2CC(OC(=O)NCc3ccccc3)C(C2)[C@H]2CCCCN21` (stereo not given in full), -8.24% (inactive); in that of `COc1ccc(OC)c(CNC(=O)c2cc(=O)[nH]c3ccc(S(=O)(=O)N4CCCC4)cc23)c1`, -15.1% (inactive).
On to `CC1(C)CC2CC(C)(CN2c2ncnc3ccc(Br)cc23)C1` (stereo not given), for which the inhibition was 17.4% (inactive).
On to `O=C(C1CCN(S(=O)(=O)c2ccccc2)CC1)N1CCN(C2CCCCC2)CC1`, for which the inhibition is 14.3% (inactive).
Then `COc1ccc(N2c3ccccc3CN(Cc3ccccc3)[C@@H](C)[C@H]2Cc2ccc(-c3ccccc3)cc2)cc1`, with -9.73% (inactive); and `COC(=O)[C@]12C[C@H](CC(=O)N3CCN(C(=O)C4CC4)CC3)C(=O)N(CCC3=CCCCC3)C1=C[C@H](C(C)C)O[C@@H]2C1CC1`, with -0.28% (inactive); and `COCCCNC(=O)C[C@H]1C[C@@]2(C(=O)OC)C(=C[C@H](C(C)(C)C)O[C@@H]2C)N(Cc2ccc(Cl)cc2Cl)C1=O`, with 16.8% (inactive).
In the case of `O=C(Nc1nc2ccc(Cl)cc2s1)c1cc(-c2ccc(Cl)cc2)nc2ccccc12` it was -2.88% (inactive); in that of `COc1ccc(/C=C/C(=O)NC(=S)N2CCCC(C(N)=O)C2)cc1` (stereo not given), -8.4% (inactive).
Take `Cc1nnc(SCC(=O)N2c3ccccc3C(C)(c3ccc(Cl)cc3)CC2(C)C)s1` (stereo not given): the inhibition was -11.4% (inactive).
Then `COc1ccc(S(=O)(=O)NCC(=O)NCc2cc(=O)n(C)c(=O)n2C)cc1F`, with -9.55% (inactive); and `COc1cccc(N(C)C(=O)[C@@H](C)[C@@H](O)c2ccc3ccccc3c2)c1`, with -32.8% (inactive); and `C[C@@H]1COc2cccc(N3CCCC3)c2S(=O)(=O)N1C`, with -9.18% (inactive).
Consider `CN(CCC(=O)Nc1cc(S(=O)(=O)N(C)C)ccc1Cl)CC(=O)Nc1ccc(F)cc1`, for which the inhibition was -17.9% (inactive).
With `CCOC(=O)C1CCCN(C(=O)c2cccc3ccccc23)CC1` (stereo not given), the inhibition is 7.84% (inactive).
In the case of `COCCC(=O)Nc1ccc2c(c1)CN(C(=O)CCOC)CC2` it was 9.25% (inactive); in that of `Cc1ccc(-n2c(SCC(=O)Nc3ccc(S(=O)(=O)Nc4nccs4)cc3)nnc2-c2ccccn2)cc1`, 9.13% (inactive).
For the compound `CC(=O)NCc1ccc(S(=O)(=O)NC2CCN(Cc3ccccc3)CC2)cc1`, the inhibition is 6.61% (inactive).
In the case of `COc1cccc(NC(=O)C2(C)CCN2Cc2ccccc2Cl)c1` (stereo not given) it was -0.04% (inactive).
For `Cc1nc(N)nc(SCc2ccc([N+](=O)[O-])cc2)c1N`, the inhibition was -3.96% (inactive).
Take `CCC(C)CN1C(=O)CN(S(C)(=O)=O)CC1(C)C(=O)Nc1ccc2c(c1)OCCO2` (stereo not given): the inhibition was -21.3% (inactive).
In the case of `Cc1ccc2nc(-c3ccccc3)c(CC3CCCCC3)n2c1` it was -25.6% (inactive); in that of `CC(c1ccc(N)cc1)c1cn(C)c2ccccc12` (stereo not given), -4.44% (inactive).
In the case of `Cc1nnnn1/C(=C\c1ccccc1)C(=O)OCC(=O)N1CC2(C)CC1CC(C)(C)C2` (stereo not given) it was 32.3% (inactive).
Take `CCC(c1ccc(NC(=O)OC(C)(C)C)cc1)c1cc(OC)cc(OC)c1` (stereo not given): the inhibition was 11.3% (inactive).
In the case of `COc1c(C=O)c(CCN(C)C(=O)c2ccc(F)cc2)cc2c1OCO2` it was 0.41% (inactive); in that of `Cc1sc2nc(SCC(=O)c3ccc(O)c(O)c3)n(Cc3ccco3)c(=O)c2c1C`, 8.73% (inactive); in that of `O=C1NC(c2ccccc2)Oc2ccccc21` (stereo not given), -0.1% (inactive).
In the case of `CCOC(=O)C1C(=O)C=C(c2ccc(OC)cc2)CC1c1ccco1` (stereo not given), the inhibition is -4.74% (inactive).
Regarding `O=C(NCc1ccccn1)[C@@H]1CCCN1C(=O)[C@@H]1CCCN1C(=O)c1ccccc1`, the inhibition is -0.2% (inactive).
Then `O=C(OC12CC3CC(CC(C3)C1)C2)c1ccc(NCc2cc(O)ccc2O)cc1`, with 84.2% (active).
Take `CC(CCN1CCC(C(O)(c2ccccc2)c2ccccc2)CC1)Oc1ccc(Cl)cc1` (stereo not given): the inhibition was -21.2% (inactive).
